IL-1B inflam inh = qHTS for Inhibitors of Inflammasome Signaling: IL-1-beta AlphaLISA Primary Screen | 360,000 tested, 4.7% active | AID 743279, 2014 | THP-1 LPS/ATP IL-1B secretion, AlphaLISA, 16 h; active compounds read low | activity change, % at 57.5 µM; in the data active means activity change below about -50%; inconclusive means mostly about -30% to -49%
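THP-1 cells pretreated 1 hr with compounds (up to 57.5 uM final), then stimulated with LPS (250 ng/mL final) plus ATP (1.25 mM final); secreted IL-1B measured by AlphaLISA after 16 hr, decreased signal indicating inhibition.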
HT1080-NT tox = qHTS for induction of synthetic lethality in tumor cells producing 2HG: qHTS for the HT-1080-NT fibrosarcoma cell line | HT-1080-NT fibrosarcoma viability, CellTiter-Glo ATP luminescence, 48 h | Potency, µM (titrated, usually from 46.1 µM), inactives show at the top dose activity, negative = less viability, most hits filed as cytotoxic | 360,000 tested, 1.6% active | AID 686970, 2013;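 further: NT is the 2HG producing partner of a matched IDH1 knockdown line; potency means the concentration at half of the fitted maximal effect; 0% = DMSO-treated cells and -100% = media-only wells without cells; nearly all actives have a fitted effect of over 55% in size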
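Fibrosarcoma NT cells, 750 per well in 5% FBS RPMI, were exposed to compound for 48 hours. Viability: CellTiter-Glo luminescence.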
TDP1 cell CPT = qHTS for Inhibitors of human tyrosyl-DNA phosphodiesterase 1 (TDP1): qHTS in cells in presence of CPT | Potency, µM (highest dose often 46.2 µM), without a hit: at the top dose activity change, negative = growth inhibition, most hits filed as inhibitors | AID 686979, 2013 | 420,000 tested, 12% active | chicken DT40 Tdp1-/-;hTDP1 cells + 20 nM CPT, ATP luminescence, 48 h; further: potency means the concentration at half of the fitted maximal effect; nearly all actives have a fitted effect of over 55% in size
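Chicken DT40 Tdp1-/- cells complemented with human TDP1, 400 cells/well, exposed to compounds plus 20 nM camptothecin for at least 48 h at 37 C; viability read as ATP content by CellTiter-Glo luminescence.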
HT1080 IDH1KD tx = qHTS for induction of synthetic lethality in tumor cells producing 2HG: qHTS for the HT-1080-IDH1KD cell line; HT-1080 IDH1 knockdown viability, ATP luminescence, 48 h; Potency, µM (top dose mostly 46.1 µM), for the others: top-dose activity, negative = toxicity, usual class: cytotoxic; 360,000 tested, 2% active; AID 686971, 2013;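 further: potency means the concentration at half of the fitted maximal effect; 0% = DMSO wells and -100% = cell-free medium wells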
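IDH1KD HT-1080 cells, 750/well, RPMI + 5% FBS; compound pinned after 2 h settling; 48 h, 37 °C; CellTiter-Glo luminescence; % activity normalised to DMSO and no-cell wells; curves fitted, classed by r2 and efficacy.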
DT40 TDP1 no CPT = qHTS for Inhibitors of human tyrosyl-DNA phosphodiesterase 1 (TDP1): qHTS in cells in absence of CPT; DT40 Tdp1-/- hTDP1 cells, no CPT, ATP luminescence, 48 h; Potency, µM (doses to about 46.2 µM), inactives show at the top dose activity change, negative = growth inhibition, most hits filed as inhibitors; 420,000 tested, 15% active; further: potency means the concentration at half of the fitted maximal effect; nearly all actives have a fitted effect of over 55% in size
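Readout: luminescence from CellTiter-Glo after 30 min in the dark at RT. Cells: DT40 Tdp1-/- with stable hTDP1, 400/well. Exposure: compounds alone, ≥48 hr, 37 °C.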
12-LOX inh = Primary qHTS assay for inhibitors of human arachidonate 12S-lipoxygenase (ALOX12): Round 2; 580,000 tested, 1.1% active; purified 12hLO, xylenol orange hydroperoxide absorbance; Potency, µM (top dose mostly 108 µM), for inactives: at the top dose activity change, negative = inhibition, most hits filed as inhibitors; further: potency means the concentration at half of the fitted maximal effect
Target sequence (P18054 whole entry, looked up): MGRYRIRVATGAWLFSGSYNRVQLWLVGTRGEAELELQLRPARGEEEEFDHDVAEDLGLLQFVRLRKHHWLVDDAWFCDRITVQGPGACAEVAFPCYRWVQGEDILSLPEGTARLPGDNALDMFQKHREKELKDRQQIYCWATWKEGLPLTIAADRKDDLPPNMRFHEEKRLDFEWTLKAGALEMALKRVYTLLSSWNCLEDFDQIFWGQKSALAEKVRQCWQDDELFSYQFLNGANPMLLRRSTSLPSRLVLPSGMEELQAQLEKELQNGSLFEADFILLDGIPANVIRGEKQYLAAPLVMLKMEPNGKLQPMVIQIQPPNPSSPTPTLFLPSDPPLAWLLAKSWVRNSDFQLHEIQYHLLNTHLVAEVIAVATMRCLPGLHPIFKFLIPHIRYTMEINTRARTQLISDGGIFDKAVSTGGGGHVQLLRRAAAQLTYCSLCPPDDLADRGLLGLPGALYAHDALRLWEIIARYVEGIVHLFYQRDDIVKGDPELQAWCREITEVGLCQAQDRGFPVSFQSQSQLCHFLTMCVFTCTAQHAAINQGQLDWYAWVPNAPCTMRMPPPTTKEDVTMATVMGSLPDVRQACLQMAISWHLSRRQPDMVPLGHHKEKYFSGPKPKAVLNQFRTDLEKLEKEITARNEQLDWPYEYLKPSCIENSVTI
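Purified human 12hLO (150 nM final) in 25 mM Hepes, 0.01% Triton X-100, pH 7.0 was preincubated 15 min at room temperature with compound. Then 40 uM arachidonic acid was added, 30 min. Hydroperoxide was read by Fe-XO absorbance ratio 573/405 nm.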
* hit, by the source's call; ? = inconclusive; / = not tested or not shown; [ ] = another dose, or the depositor's remark. Many of the other results were omitted from the sample, so hits are more common in it than they were. Unless noted, the call rests on the fitted dose curve; in most records, active means well fitted curve in the direction sought with a large enough effect; inconclusive means small, poorly fitted or top-dose-only effect, or another doubt; inactive means no such curve, though single readings can be large; an effect the other way counts as inactive or inconclusive. Unless noted, on the % scale 0 is the no-effect control and ±100 the full control effect.

SMILES	IL-1B inflam inh	HT1080-NT tox	TDP1 cell CPT	HT1080 IDH1KD tx	DT40 TDP1 no CPT	12-LOX inh
CCC(=O)Nc1nc(-c2ccc3c(c2)CC(C)N3S(C)(=O)=O)cs1 (stereo unspecified)	-16	-10%	?	-11%	16µM*	12%
COCCNC(=O)c1cc(-c2ccc(Cl)cc2Cl)nc2c1cnn2C	/	/	/	/	/	3%[6.33 µM]
Cc1ccc(C(=O)N/N=C/c2cn(Cc3ccccc3)c3ccccc23)cn1	11	-18%	?	-24%	21µM*	75%
CN(C)c1ccc(/C=C(\C#N)c2ccccn2)cc1	-10	?	-28%	?	23µM*	?
CCCCCNc1ncnc2c(C)[nH]nc12	68	-7%	15µM*	-20%	23µM*	0%
CCOc1ccc(NC(=O)COC(=O)Cc2ccc(S(=O)(=O)N3CCOCC3)s2)cc1	32	0%	10%	25%	3%	?
CSC(=S)N/N=C/c1ccc(Br)cc1	13	7%	-29%	2%	17%	-1%
CCC(=O)N1CCCC(Cc2nncn2-c2ccccc2)C1 (stereo unspecified)	/	/	/	/	/	2%
CC(C)Oc1cccc(C2NC(=O)c3ccccc3O2)c1 (stereo unspecified)	-5	-3%	-6%	2%	-14%	-23%
CN(CC(=O)Nc1cccc(F)c1)C(=O)c1cc(S(=O)(=O)N2CCN(c3ccccc3)CC2)ccc1Cl	-27	2%[9.24 µM]	16µM*	-14%	13µM*	138%
CNc1ccc(/C=C2\COc3ccccc3C2=O)cc1[N+](=O)[O-]	2	10%	?	15%	12µM*	-5%
Cn1nnc(-c2cccc(NC(=O)Cn3nc4c(cc3=O)CCCC4)c2)n1	/	/	/	/	/	55%
CC(C)(CO)NC(=O)C12CC3CC(CC(C3)C1)C2	/	/	/	/	/	-1%
CN(C)CCCNC(=O)/C(=C/c1ccc(-c2ccc([N+](=O)[O-])cc2)o1)NC(=O)c1ccccc1	-16	-20%	?	-9%	-24%	?
COC(=O)[C@]12CCCCC=C1N(Cc1ccccc1)C(=O)[C@H](CC(=O)N1CCN(C(=O)c3ccco3)CC1)C2	-3	9%	?	14%	?	2%
c1ccc(Cn2c(SCc3nc4ccccc4s3)nnc2-c2ccco2)cc1	-15	-3%	15µM*	-5%	?	0%
CNC(=O)c1ccc(-c2cc3onc(-c4ccccc4)c3c(=O)n2C)cc1	0	-1%	18µM*	1%	23µM*	?
Cc1cc(-c2cc3c(nc2-c2ccccc2)nc(C(=O)NC2CCN(C)CC2)n3C)ccn1	/	/	/	/	/	5%[176 µM]
CCn1cc(C(=O)NCc2ccccc2Cl)c(=O)c2cc(S(=O)(=O)N3CCCCCC3)ccc21	/	/	?	/	21µM*	0%
Cc1ccc(NC(=O)CN(C)C(=O)c2cc(-c3cccs3)nn2-c2ccccc2)cc1	-52*	-4%	?	-8%	?	441%
Cc1cc(/C=C2\C(=N)N3N=C(CC(=O)N4CCOCC4)SC3=NC2=O)c(C)n1Cc1ccccc1	20	6%	1%	4%	10%	398%
Cc1cc(Nc2ccccc2C)nc(-n2nc(C)cc2C)n1	/	/	4.6µM*	/	5.2µM*	2%
CC(=O)N1CC[C@H](c2nc3ncccc3[nH]2)C1	/	/	/	/	/	-1%[176 µM]
O=S(=O)(c1ccc(Cl)cc1)c1nc(-c2cccs2)oc1N1CCCCC1	/	/	?	/	16µM*	-22%
COc1ccccc1C1SCCN1S(=O)(=O)c1cccc(C(F)(F)F)c1 (stereo unspecified)	?	-4%	-5%	-23%	16µM*	-15%
SMILES	IL-1B inflam inh	HT1080-NT tox	TDP1 cell CPT	HT1080 IDH1KD tx	DT40 TDP1 no CPT	12-LOX inh
CC1Cc2ccccc2N1C(=O)CSc1nnc(-c2ccc(S(=O)(=O)N3CCOCC3)cc2)n1C (stereo unspecified)	0	0%	16µM*	-3%	?	-21%
CC(=O)Nc1ccc2nc(NC(=O)c3ccc([N+](=O)[O-])o3)sc2c1	-61*	?	?	5.2µM*	?	19%
C[C@H](NCc1c[nH]c2ccccc12)c1ccccc1	0	-11%	21µM*	0%	?	87%
COc1ccc(/C=C2\N=C(C)OC2=O)cc1OC	-9	7%	10µM*	1%	-22%	-4%
COc1ccc(/C=N/NC(=O)CC(=O)N/N=C/c2ccc(OC)cc2)cc1	-5	-5%	-13%	0%	?	-7%
Cc1ccc2nc(-c3ccc(NC(=O)COc4ccccc4)cc3)sc2c1	/	/	-11%	/	-13%	-20%
O=C(NCC1CCCO1)C(=Cc1cccc([N+](=O)[O-])c1)C(=O)NCC1CCCO1 (stereo unspecified)	-110*	16µM*	?	?	23µM*	-2%
Cc1nn(C(C)C(=O)NCc2ccccc2)c(C)c1[N+](=O)[O-] (stereo unspecified)	15	7%	-25%	22%	-1%	14%
O=C(Nc1ccccc1)N(Cc1c[nH]c2ccccc12)C1CCCCCC1	/	/	12µM*	/	18µM*	-17%
O=C(C1CCCO1)N1N=C(c2ccc(Br)cc2)CC1c1ccco1 (stereo unspecified)	?	21%	?	12%	15µM*	?
O=S(=O)(NC1CCN(S(=O)(=O)c2c(Cl)cccc2Cl)CC1)c1cccs1	/	/	/	/	/	-1%
COc1ccc(C2C(C(=O)c3cccs3)=C(O)C(=O)N2Cc2cccnc2)cc1OC (stereo unspecified)	27	16%	3%	16%	-3%	?
CC1(C(=O)N2CCC(Cc3ccccc3)CC2)CCOCC1	/	/	/	/	/	-14%[12.5 µM]
COc1ccc(Cl)cc1NC(=O)CN(C)C(=O)c1cc(=O)c2cc(C)ccc2o1	/	/	/	/	/	-13%
CC(=O)N1C[C@@H]2CCCN3CCC[C@@H]([C@H]23)[C@H]1CCCC(=O)NCCCN1CCCc2ccccc21	/	/	/	/	/	225%
CCC1(C)Cc2c(sc3nnn(CC(=O)Nc4ccccc4)c(=O)c23)CO1 (stereo unspecified)	4	-9%	-16%	-17%	-15%	-8%
Cc1cc2c(cc1C)N(C(=O)CCl)CC(=O)N2	-65*	?	2.3µM*	23µM*	2.6µM*	/
CCCCCCCOc1ccc(C(N)=O)cc1	/	/	/	/	/	-3%

Compound activity: PubChem, National Center for Advancing Translational Sciences (NCATS)
